# Data published in the supplement of paper PMC6555819.
# Columns and labels:
# Test in all cases: PBM binding z-score (relative to random genomic background probes); higher = stronger binding; sequences stand for … in GC…GCGATTGACAGCGTAGAATGAAGG
# [1] = test system: PPARg:RXRa DBDmut IVT, anti-RXR (DBD mutation: RXRa K156A/R161A, NR concentration 270 nM, RXRa partner concentration 90 nM)
# How it was run: (§1)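 Custom Agilent 4×180K protein-binding microarrays carried double-stranded probes. Their 34-nt variable regions held direct-repeat seeds, single-nucleotide variants, half-site ablations and random human genomic background sequences. Arrays were incubated 1 h with ligand-free nuclear receptor dimers in PBS pH 7.4, 2% milk, 0.02% Triton X-100, 1 mM DTT, 0.2 mg/mL BSA and 0.4 mg/ml salmon testes DNA. Antibodies against each partner (one per run) detected binding, and scanned fluorescence was regression-normalized. Binding z-scores use random background probes as reference.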
# [2] = test system: PPARg:RXRa IVT, anti-PPARg (NR concentration 270 nM, RXRa partner concentration 90 nM)
# How it was run: as §1
# [3] = test system: PPARg DBDmut:RXRa IVT, anti-PPARg (DBD mutation: PPARg1 K132A/R137A, NR concentration 270 nM, RXRa partner concentration 90 nM)
# How it was run: as §1
# [4] = test system: PPARg DBDmut IVT, anti-PPARg (DBD mutation: PPARg1 K132A/R137A, NR concentration 270 nM)
# How it was run: as §1
# [5] = test system: PPARg homodimer (NR concentration 180 nM)
# How it was run: as §1
# [6] = test system: PXR:RXRa (NR concentration 270 nM, RXRa partner concentration 90 nM)
# How it was run: as §1
# [7] = test system: PXR homodimer (NR concentration 270 nM)
# How it was run: as §1
# [8] = test system: RARa:RXR (NR concentration 270 nM, RXRa partner concentration 90 nM)
# How it was run: as §1
# [9] = test system: RARa homodimer (NR concentration 270 nM)
# How it was run: as §1
# [10] = test system: RARb:RXRa (NR concentration 270 nM, RXRa partner concentration 90 nM)
# How it was run: as §1
# [11] = test system: RARb homodimer (NR concentration 270 nM)
# How it was run: as §1
# [12] = test system: RARg:RXRa (NR concentration 270 nM, RXRa partner concentration 90 nM)
# How it was run: as §1
# [13] = test system: RARg homodimer (NR concentration 270 nM)
# How it was run: as §1
# [14] = test system: RXRa DBDmut IVT, anti-RXR (DBD mutation: RXRa K156A/R161A, NR concentration 90 nM)
# How it was run: as §1
# [15] = test system: RXRa homodimer (NR concentration 180 nM)
# How it was run: as §1
# [16] = test system: THRa:RXRa (NR concentration 90 nM, RXRa partner concentration 90 nM)
# How it was run: as §1
# [17] = test system: THRa homodimer (NR concentration 90 nM)
# How it was run: as §1
# [18] = test system: VDR homodimer (NR concentration 270 nM)
# How it was run: as §1
Sequence,PBM binding z-score [1],PBM binding z-score [2],PBM binding z-score [3],PBM binding z-score [4],PBM binding z-score [5],PBM binding z-score [6],PBM binding z-score [7],PBM binding z-score [8],PBM binding z-score [9],PBM binding z-score [10],PBM binding z-score [11],PBM binding z-score [12],PBM binding z-score [13],PBM binding z-score [14],PBM binding z-score [15],PBM binding z-score [16],PBM binding z-score [17],PBM binding z-score [18]
CGTCCAAGGTTAGCAGGTCAGTGAAAGCGACGTG,2,2.5,-0.8,-0.782,1.06,1.18,-0.346,2.01,-0.223,3.08,3.14,2.7,2.6,0.446,2.04,2.07,0.653,0.443
TCTGCTAGGTCAACGGTGGTCAGCTAATCTGCTA,4.54,4.36,-0.104,-0.365,1.38,1.99,-0.742,2.38,-0.57,4.05,3.48,4.11,4.99,1.01,2.54,3.46,0.796,-0.606
TCTTGTACATCAGCAGGTTAAGAAAGCTGGCCAA,1.51,0.722,-0.0534,0.403,-0.0357,0.478,-0.155,0.59,0.183,0.473,0.266,0.217,-0.00852,0.924,0.606,0.455,-0.157,0.111
CGTCCTAGGTCATAGGAGGTCAGTGAAGACAGAT,3.43,4.34,-0.339,-0.4,2.53,6.01,1.28,4.21,1.08,4.6,4.83,5.44,5.84,2.08,4.28,5.13,1.73,2.29
TCTTGTAGCTCAGCAGGTTAAGAAAGCTGGCCAA,0.777,-0.372,-0.853,-0.876,-0.753,-0.26,-0.524,-0.108,-1.11,-0.157,-0.305,-0.557,-0.799,-0.298,-0.011,-0.123,-0.926,-0.952
ATCTCTAGGTAAGTCTCAGTTCAGTGAAGAACGC,1.77,1.38,1.04,1.5,1.22,1.23,2.14,0.749,1.44,0.564,1.02,0.158,0.271,0.813,0.0582,1.07,1.23,1.72
CCAGACAGGTGAAAGGGAACTCAGTCTGGTACGC,1.08,1.02,0.273,-0.448,0.717,-0.0959,-0.23,0.13,0.262,0.537,0.101,0.15,0.299,-0.242,0.59,0.0918,-0.374,0.0555
ATCTCTAGGTAACAAGTTCAGGGAAAGAGAGGAC,3.5,3.06,1.15,2.01,1.61,1.74,1.82,1.32,1.58,1.69,1.98,1.77,1.62,1.06,1.23,1.85,1.01,2.78
CAAACTAGGTCCAGAGGTCAAAGTCCGCTTCCCG,2.96,3.98,0.89,0.535,3.29,5.47,2.58,5.5,0.452,4.11,4.66,5.31,4.62,2.53,6.34,3.75,1.72,4.18
CGTCAAATTTCAAGGTAACGTAACAGAAAGCAGC,-0.147,0.739,1.23,0.951,0.422,0.33,-0.166,0.634,0.311,0.427,-0.107,0.0405,0.398,-0.0368,0.32,2.11,1.27,-0.239
TCATATAGGTAATACAGGGGAAAGTCGGCATCTA,4.42,2.56,1.36,0.581,0.957,0.783,0.581,1.08,0.911,0.566,0.303,0.419,0.551,1.97,0.857,0.893,0.385,-0.00129
ACTATTAGTTGAGACTAGGGCAACCGATAGGTTG,1.02,2.46,0.767,0.914,-0.0941,-0.323,-0.0618,-0.0584,0.518,0.583,0.465,0.376,0.586,-0.0472,0.0824,1.25,-0.533,-0.353
GCTAGCCGGCCATTTGGGTCACTCAATGACGGGC,0.149,1.18,-0.74,-1.42,-0.135,0.15,-0.217,0.452,-1.3,1.19,1.75,0.912,1.1,-0.739,0.725,1.62,0.719,0.157
CCTACTGGGCGAAAGGTCATTGATTCCAATGCTC,3.27,5.79,-0.635,-0.595,2.89,4.98,2.08,5.57,0.869,4.28,4.3,5.19,4.82,1.01,5.76,2.95,0.374,2
CCTAGTTGGTAAGGAGGTCACACACCGGATATGA,1.63,4.06,0.9,0.468,2.82,3.83,1.4,4.14,1.52,3.04,3.85,3.75,3.06,0.539,4.06,3.44,2.35,2.37
